Screen size: about 5,500 compounds; about 2,000 (36%) were called active. Not shown: some 18% with an inconclusive outcome. The list shows a part of the results. A number with no mark means an inactive call. Cut-off read from the data, not from the text of the source: active = normalized growth mostly below about 0.91 (no sharp cut-off); inconclusive = no clear call, values can overlap the other calls; inactive = mostly above about 0.92.
Test: chemical genetic growth profiling, strain panel (AID 1159580);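 note: tested at 20 µM; growth read once vehicle control cultures reached saturation at 30 °C; 1 = growth at the plate median or of vehicle wells; lower values mean less growth of the strain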
Conditions: growth OD
[1] = S. cerevisiae deletion strains, locus YAL013W, strain DEP1, active compounds read low
[2] = S. cerevisiae deletion strains, locus YBR229C, strain ROT2, active compounds read low
[3] = S. cerevisiae deletion strains, locus YCL061C, strain MRC1, active compounds read low
[4] = S. cerevisiae deletion strains, locus YDL101C, strain DUN1, active compounds read low
[5] = S. cerevisiae deletion strains, locus YDR150W, strain NUM1, active compounds read low
[6] = S. cerevisiae deletion strains, locus YEL061C, strain CIN8, active compounds read low
[7] = S. cerevisiae deletion strains, locus YGR078C, strain PAC10, active compounds read low
[8] = S. cerevisiae deletion strains, locus YHR030C, strain SLT2, active compounds read low
[9] = S. cerevisiae deletion strains, locus YHR087W, strain rtc3, active compounds read low
[10] = S. cerevisiae deletion strains, locus YJR043C, strain POL32, active compounds read low
[11] = S. cerevisiae deletion strains, locus YJR075W, strain HOC1, active compounds read low
[12] = S. cerevisiae deletion strains, locus YKL190W, strain CNB1, active compounds read low
[13] = S. cerevisiae deletion strains, locus YLR039C, strain RIC1, active compounds read low
[14] = S. cerevisiae deletion strains, locus YLR058C, strain SHM2 (second series), active compounds read low
[15] = S. cerevisiae deletion strains, locus YLR085C, strain ARP6, active compounds read low
[16] = S. cerevisiae deletion strains, locus YLR262C, strain YPT6, active compounds read low
[17] = S. cerevisiae deletion strains, locus YML094W, strain GIM5, active compounds read low
[18] = S. cerevisiae deletion strains, locus YMR219W, strain ESC1, active compounds read low
[19] = S. cerevisiae deletion strains, locus YMR263W, strain SAP30, active compounds read low
[20] = S. cerevisiae deletion strains, locus YNL128W, strain TEP1, active compounds read low
[21] = S. cerevisiae deletion strains, locus YNL153C, strain GIM3, active compounds read low
[22] = S. cerevisiae deletion strains, locus YNL298W, strain CLA4 (second series), active compounds read low
[23] = S. cerevisiae deletion strains, locus YNL322C, strain KRE1, active compounds read low
[24] = S. cerevisiae deletion strains, locus YNR030W, strain Alg12, active compounds read low
[25] = S. cerevisiae deletion strains, locus YOL006C, strain TOP1, active compounds read low
[26] = S. cerevisiae deletion strains, locus YPL055C, strain LGE1, active compounds read low
[27] = S. cerevisiae deletion strains, locus YPL241C, strain CIN2, active compounds read low
[28] = S. cerevisiae deletion strains, locus YPR135W, strain CTF4, active compounds read low
[29] = S. cerevisiae strains, strain wild type, active compounds read low
[30] = S. cerevisiae deletion strains, locus YGR229C, strain SMI1, active compounds read low

SMILES: CC(=O)CSc1nsc(SCC(C)=O)c1C#N
- normalized growth [1]: 1.01
- normalized growth [2]: 1
- normalized growth [3]: 1.01
- normalized growth [4]: 0.974
- normalized growth (S. cerevisiae deletion strains, locus YDL134C, strain PPH21, active compounds read low): 1.01
- normalized growth [5]: 0.99
- normalized growth [6]: 1.02
- normalized growth [7]: 0.997
- normalized growth [8]: 0.992
- normalized growth [9]: 0.971
- normalized growth [10]: 1
- normalized growth [11]: 0.995
- normalized growth [12]: 1.01
- normalized growth [13]: 1.01
- normalized growth [14]: 0.992
- normalized growth [15]: 1
- normalized growth [16]: 0.962
- normalized growth [17]: 1.01
- normalized growth [18]: 0.989
- normalized growth [19]: 0.996
- normalized growth [20]: 1.01
- normalized growth [21]: 0.979
- normalized growth [22]: 0.988
- normalized growth [23]: 1.01
- normalized growth [24]: 0.986
- normalized growth [25]: 0.87
- normalized growth [26]: 0.903
- normalized growth [27]: 0.992
- normalized growth [28]: 0.918
- normalized growth [29]: 1

SMILES: CCCc1ccc(OC)cc1NC(C)=O
- normalized growth [1]: 1.01
- normalized growth [2]: 1.01
- normalized growth [3]: 1.03
- normalized growth [4]: 1
- normalized growth [5]: 0.95
- normalized growth [6]: 0.996
- normalized growth [7]: 1.02
- normalized growth [30]: 0.991
- normalized growth [8]: 1.06
- normalized growth [9]: 1
- normalized growth [10]: 1
- normalized growth [11]: 0.996
- normalized growth [12]: 0.991
- normalized growth [13]: 1.02
- normalized growth [14]: 1.02
- normalized growth [15]: 1.03
- normalized growth [16]: 0.987
- normalized growth [17]: 1.03
- normalized growth [18]: 1.01
- normalized growth [19]: 1.01
- normalized growth [21]: 1.03
- normalized growth [22]: 1.05
- normalized growth [23]: 1.01
- normalized growth [24]: 1.02
- normalized growth [25]: 1.06
- normalized growth [26]: 0.99
- normalized growth [27]: 0.999
- normalized growth [28]: 1.06
- normalized growth [29]: 0.999

SMILES: COc1ccc2[nH]c(I)c(CCNC(C)=O)c2c1
- normalized growth [1]: 1.03
- normalized growth (S. cerevisiae deletion strains, locus YAL040C, strain CLN3, active compounds read low): 0.959
- normalized growth (S. cerevisiae deletion strains, locus YCL061C, strain MRC1 (second series), active compounds read low): 1.01
- normalized growth (S. cerevisiae deletion strains, locus YDR363W, strain ESC2, active compounds read low): 1.02
- normalized growth (S. cerevisiae deletion strains, locus YER002W, strain NOP16, active compounds read low): 1.01
- normalized growth [7]: 1.02
- normalized growth [30]: 0.998
- normalized growth [11]: 1.11 [resistant] (active)
- normalized growth [20]: 1.1
- normalized growth [21]: 0.997
- normalized growth (S. cerevisiae deletion strains, locus YNL175C, strain NOP13, active compounds read low): 1.01
- normalized growth (S. cerevisiae deletion strains, locus YNL197C, strain WHI3, active compounds read low): 1.01
- normalized growth (S. cerevisiae deletion strains, locus YNL224C, strain SQS1, active compounds read low): 1.02
- normalized growth [23]: 1.02
- normalized growth [26]: 1.09
- normalized growth [27]: 1.01

— PubChem BioAssay AID1159580 (chemical genetic matrix, 2015)
